Measured values reported in article PMC7862700, “An all-to-all approach to the identification of sequence-specific readers for epigenetic DNA modifications on cytosine”.

Assays:
Test in all cases: DAPPL (digital affinity profiling via proximity ligation, sequencing); 10 mM Tris-HCl pH 7.5, 50 mM NaCl, 1 mM DTT, 4% glycerol, room temperature, 30 min; GST-TFs on glutathione beads, 16-mer random dsDNA library, 0.1% formaldehyde crosslink after washing; high values mean tight binding
Conditions in all cases: protein: recombinant; tags: N-terminal GST; dsDNA, one strand shown
ELK1 = target: T1, ELK1 (Homo sapiens, UniProt P19419 1-428)
T1 sequence: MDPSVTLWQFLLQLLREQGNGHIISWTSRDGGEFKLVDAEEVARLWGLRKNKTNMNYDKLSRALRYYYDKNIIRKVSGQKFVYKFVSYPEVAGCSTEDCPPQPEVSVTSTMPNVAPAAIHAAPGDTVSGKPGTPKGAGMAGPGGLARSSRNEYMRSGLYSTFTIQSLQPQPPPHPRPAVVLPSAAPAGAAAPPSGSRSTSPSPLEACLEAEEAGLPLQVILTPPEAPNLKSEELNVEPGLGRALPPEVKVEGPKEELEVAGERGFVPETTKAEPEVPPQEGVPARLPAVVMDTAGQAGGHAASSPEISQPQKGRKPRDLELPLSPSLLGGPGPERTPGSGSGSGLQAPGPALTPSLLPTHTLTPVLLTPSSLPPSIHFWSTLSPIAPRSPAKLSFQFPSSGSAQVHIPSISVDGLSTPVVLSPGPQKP
Method in brief: (§1)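 The binding signal reported is, for every hexamer, its read frequency for a factor over its read frequency for the tag-only sample. Reads came from pools of yeast-expressed, GST-fused human transcription factors on glutathione beads, barcoded with DNA and mixed with that sample, which were incubated with 200 nmole of a random double-stranded 16-mer DNA library in Tris/NaCl/DTT/glycerol buffer at room temperature for 30 min. After washing, the pools were crosslinked with 0.1% formaldehyde, proximity-ligated with BsaI/T4 ligase for 1 h at 37 °C, PCR-amplified and sequenced on an Illumina NextSeq500.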

GABPA = target: T2, GABPA (Homo sapiens, UniProt Q06546 1-454)
T2 sequence: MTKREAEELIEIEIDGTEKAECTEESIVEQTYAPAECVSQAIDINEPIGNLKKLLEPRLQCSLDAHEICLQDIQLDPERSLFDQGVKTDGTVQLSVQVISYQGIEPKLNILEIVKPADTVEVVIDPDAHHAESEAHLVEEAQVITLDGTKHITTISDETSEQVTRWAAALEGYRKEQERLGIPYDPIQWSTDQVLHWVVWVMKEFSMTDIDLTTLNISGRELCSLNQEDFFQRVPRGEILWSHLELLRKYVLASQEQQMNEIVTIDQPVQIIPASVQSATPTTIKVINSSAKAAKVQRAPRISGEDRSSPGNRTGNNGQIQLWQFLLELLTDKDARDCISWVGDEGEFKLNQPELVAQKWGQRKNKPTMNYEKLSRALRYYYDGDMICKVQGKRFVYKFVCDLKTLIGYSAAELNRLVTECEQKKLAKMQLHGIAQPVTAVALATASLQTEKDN
Method in brief: as §1

ERG = target: T3, ERG (Homo sapiens, UniProt P11308 1-479)
T3 sequence: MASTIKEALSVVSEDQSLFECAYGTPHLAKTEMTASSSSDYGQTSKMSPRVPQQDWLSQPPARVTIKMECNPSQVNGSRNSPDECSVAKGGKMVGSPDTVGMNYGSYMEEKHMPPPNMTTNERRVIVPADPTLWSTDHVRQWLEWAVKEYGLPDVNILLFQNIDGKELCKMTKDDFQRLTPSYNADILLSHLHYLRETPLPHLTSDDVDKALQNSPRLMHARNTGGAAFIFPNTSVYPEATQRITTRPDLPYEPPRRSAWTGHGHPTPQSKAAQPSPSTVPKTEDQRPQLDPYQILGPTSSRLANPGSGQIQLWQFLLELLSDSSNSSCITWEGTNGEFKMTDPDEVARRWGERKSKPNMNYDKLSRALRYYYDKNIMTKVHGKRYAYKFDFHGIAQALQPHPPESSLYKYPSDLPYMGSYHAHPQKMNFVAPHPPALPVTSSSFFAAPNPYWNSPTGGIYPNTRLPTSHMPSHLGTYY
Method in brief: as §1

ELF1 = ELF1 (Homo sapiens, UniProt P32519 1-619)
Sequence of ELF1 (P32519 whole entry): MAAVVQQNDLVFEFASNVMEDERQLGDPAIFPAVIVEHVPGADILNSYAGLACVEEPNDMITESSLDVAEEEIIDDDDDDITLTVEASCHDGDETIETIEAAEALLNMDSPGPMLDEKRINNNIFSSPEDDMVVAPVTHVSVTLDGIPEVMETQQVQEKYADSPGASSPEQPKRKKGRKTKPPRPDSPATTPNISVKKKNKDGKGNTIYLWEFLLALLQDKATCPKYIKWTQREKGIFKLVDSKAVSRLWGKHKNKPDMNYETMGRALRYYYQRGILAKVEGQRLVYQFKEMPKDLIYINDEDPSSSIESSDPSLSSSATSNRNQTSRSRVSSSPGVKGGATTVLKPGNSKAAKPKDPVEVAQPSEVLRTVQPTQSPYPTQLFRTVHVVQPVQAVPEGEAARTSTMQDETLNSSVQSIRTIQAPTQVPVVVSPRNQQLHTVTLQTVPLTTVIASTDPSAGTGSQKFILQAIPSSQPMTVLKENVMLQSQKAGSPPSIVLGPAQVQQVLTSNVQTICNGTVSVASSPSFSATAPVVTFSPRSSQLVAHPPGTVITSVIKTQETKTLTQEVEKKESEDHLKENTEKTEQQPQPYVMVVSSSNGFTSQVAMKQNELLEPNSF
Method in brief: as §1

EHF = target: T4, EHF (Homo sapiens, UniProt Q9NZC4 1-300)
T4 sequence: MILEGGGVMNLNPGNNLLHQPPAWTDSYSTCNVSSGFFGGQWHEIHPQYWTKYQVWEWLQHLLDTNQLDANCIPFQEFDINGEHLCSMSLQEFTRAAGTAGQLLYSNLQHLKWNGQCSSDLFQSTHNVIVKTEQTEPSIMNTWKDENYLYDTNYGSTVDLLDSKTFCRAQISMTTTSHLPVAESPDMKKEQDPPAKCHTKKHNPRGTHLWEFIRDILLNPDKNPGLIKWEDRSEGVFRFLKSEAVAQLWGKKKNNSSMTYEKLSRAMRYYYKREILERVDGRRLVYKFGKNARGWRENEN
Method in brief: as §1

SPIB = SPIB (Homo sapiens, UniProt Q01892 1-262)
Sequence of SPIB (Q01892 whole entry): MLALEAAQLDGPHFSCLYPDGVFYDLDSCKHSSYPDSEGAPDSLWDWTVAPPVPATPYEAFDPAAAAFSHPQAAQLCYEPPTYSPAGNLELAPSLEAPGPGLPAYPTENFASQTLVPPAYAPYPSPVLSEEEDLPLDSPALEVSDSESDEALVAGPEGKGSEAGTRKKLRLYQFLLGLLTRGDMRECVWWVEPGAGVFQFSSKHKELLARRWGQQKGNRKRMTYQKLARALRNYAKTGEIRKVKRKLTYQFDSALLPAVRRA
Method in brief: as §1

FEV = target: T5, FEV (Homo sapiens, UniProt Q99581 1-238)
T5 sequence: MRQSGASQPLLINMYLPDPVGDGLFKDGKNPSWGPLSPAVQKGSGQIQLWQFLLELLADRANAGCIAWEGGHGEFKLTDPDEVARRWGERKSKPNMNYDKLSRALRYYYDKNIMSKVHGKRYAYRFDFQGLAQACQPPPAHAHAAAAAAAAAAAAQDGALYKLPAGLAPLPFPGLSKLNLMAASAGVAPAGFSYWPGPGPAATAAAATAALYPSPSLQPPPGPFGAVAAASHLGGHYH
Method in brief: as §1

ETV5 = ETV5 (Homo sapiens, UniProt P41161 1-510)
Sequence of ETV5 (P41161 whole entry): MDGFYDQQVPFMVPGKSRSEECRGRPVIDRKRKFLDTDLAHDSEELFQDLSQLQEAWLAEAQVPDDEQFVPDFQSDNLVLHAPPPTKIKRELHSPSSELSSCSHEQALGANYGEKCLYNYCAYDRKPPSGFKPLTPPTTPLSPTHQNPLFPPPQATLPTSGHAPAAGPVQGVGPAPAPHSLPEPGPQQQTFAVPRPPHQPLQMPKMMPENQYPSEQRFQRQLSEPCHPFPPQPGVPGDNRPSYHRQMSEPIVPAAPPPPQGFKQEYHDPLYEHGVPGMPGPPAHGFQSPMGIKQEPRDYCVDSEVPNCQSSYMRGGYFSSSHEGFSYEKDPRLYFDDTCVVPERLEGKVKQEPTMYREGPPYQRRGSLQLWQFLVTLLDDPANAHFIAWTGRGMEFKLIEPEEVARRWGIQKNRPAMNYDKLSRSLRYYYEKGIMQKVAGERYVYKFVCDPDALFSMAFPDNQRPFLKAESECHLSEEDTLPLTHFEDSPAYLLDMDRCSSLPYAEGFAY
Method in brief: as §1

ELF4 = ELF4 (Homo sapiens, UniProt Q99607 1-663)
Sequence of ELF4 (Q99607 whole entry): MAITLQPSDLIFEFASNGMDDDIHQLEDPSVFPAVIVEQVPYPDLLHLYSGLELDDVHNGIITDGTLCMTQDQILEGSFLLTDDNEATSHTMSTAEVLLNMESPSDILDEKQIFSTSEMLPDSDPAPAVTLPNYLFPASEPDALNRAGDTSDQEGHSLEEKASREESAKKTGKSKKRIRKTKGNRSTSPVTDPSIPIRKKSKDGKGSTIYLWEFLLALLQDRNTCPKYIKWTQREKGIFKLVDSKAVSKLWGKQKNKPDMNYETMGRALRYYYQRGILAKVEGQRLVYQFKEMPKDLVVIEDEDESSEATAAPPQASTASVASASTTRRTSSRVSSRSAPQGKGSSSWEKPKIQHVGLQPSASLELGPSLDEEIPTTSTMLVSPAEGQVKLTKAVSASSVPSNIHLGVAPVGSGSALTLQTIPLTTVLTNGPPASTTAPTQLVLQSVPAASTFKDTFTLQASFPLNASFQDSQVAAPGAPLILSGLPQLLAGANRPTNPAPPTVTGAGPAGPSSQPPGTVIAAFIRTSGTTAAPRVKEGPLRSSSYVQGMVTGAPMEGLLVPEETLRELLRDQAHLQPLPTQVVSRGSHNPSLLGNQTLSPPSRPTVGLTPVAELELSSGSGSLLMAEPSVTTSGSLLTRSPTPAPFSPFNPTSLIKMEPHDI
Method in brief: as §1

ELK4 = target: T6, ELK4 (Homo sapiens, UniProt P28324-2 1-405)
T6 sequence: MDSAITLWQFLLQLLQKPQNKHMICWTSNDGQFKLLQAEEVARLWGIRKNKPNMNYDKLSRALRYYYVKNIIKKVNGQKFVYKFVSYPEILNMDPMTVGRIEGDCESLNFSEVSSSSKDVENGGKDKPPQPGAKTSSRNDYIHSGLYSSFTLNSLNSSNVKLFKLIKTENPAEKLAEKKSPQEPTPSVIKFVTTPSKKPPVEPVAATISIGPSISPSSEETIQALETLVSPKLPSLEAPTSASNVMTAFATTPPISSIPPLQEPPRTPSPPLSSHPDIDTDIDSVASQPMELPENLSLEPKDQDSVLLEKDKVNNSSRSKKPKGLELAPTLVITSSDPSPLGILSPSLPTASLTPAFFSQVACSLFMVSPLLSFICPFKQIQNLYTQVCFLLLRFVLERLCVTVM
Method in brief: as §1

## AAGATC
ELK1
  binding signal: 1.07 fold enrichment (6-mer frequency, TF over GST control)
GABPA
  binding signal: 1.08 fold enrichment (6-mer frequency, TF over GST control)
ERG
  binding signal: 1.07 fold enrichment (6-mer frequency, TF over GST control)
ELF1
  binding signal: 1.05 fold enrichment (6-mer frequency, TF over GST control)
EHF
  binding signal: 1.04 fold enrichment (6-mer frequency, TF over GST control)
SPIB
  binding signal: 1.13 fold enrichment (6-mer frequency, TF over GST control)
FEV
  binding signal: 1.03 fold enrichment (6-mer frequency, TF over GST control)
ETV5
  binding signal: 1.03 fold enrichment (6-mer frequency, TF over GST control)
ELF4
  binding signal: 1.03 fold enrichment (6-mer frequency, TF over GST control)
ELK4
  binding signal: 1.01 fold enrichment (6-mer frequency, TF over GST control)
